Laboratory results from PubChem BioAssay AID602250 (The Scripps Research Institute Molecular Screening Center, 2012).
About 2,200 (0.61%) of roughly 360,000 compounds were called active.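 Rule for the calls: active = inhibition above a per-plate cutoff, the plate's mean sample inhibition plus 3 SD (cut at about 24% in these data); inactive = the rest.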 For the sample, actives were picked, then their nearest neighbours and some compounds at random.

Experiment: calcium signal blockers in parental CHO-K1 cells – cell-based, Fluo-8 calcium fluorescence, full deck, 1536-well, counter-screen for M1 antagonist project, primary screen (AID 602250);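 note: 0% = DMSO plus EC80 ATP and 100% = DMSO alone without ATP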
Details: ATP-induced calcium, Fluo-8 fluorescence, at 3 µM, active compounds read high
With Cc1cccc(OCC(O)Cn2c(=N)n(CCN3CCOCC3)c3ccccc32)c1 (stereo unspecified) the inhibition was -12.8% (inactive). For C#Cc1ccc([C@@H]2C=C(C(=O)O)O[C@H](OCCCCO)C2)cc1, the inhibition was -9.51% (inactive). With CCn1c(CNC(=O)c2cc(OC)c(OC)c(OC)c2)cc2cc(C)ccc21 the inhibition was 36.1% (active). In the case of O=C(c1ccc(C(F)(F)F)cc1)C1CCCN(C(=O)c2csnn2)C1 (stereo unspecified), the inhibition is reported as -23.1% (inactive). For CCOC(=O)C1CN(S(=O)(=O)c2ccc(F)cc2)C1, the inhibition was 0.12% (inactive). In the case of O=C(NCCCc1ccccc1)c1cc(COc2c(F)cccc2F)on1, the inhibition is reported as -16.9% (inactive). With COc1ccc(C(C[N+](=O)[O-])n2nc(C)cc2C)cc1 (stereo unspecified) the inhibition was -0.39% (inactive). With O=C(Nc1ccc(-c2ccc3nncn3n2)cc1)C1CCCCC1 the inhibition was -5.78% (inactive). For CCSc1nc(C)c(CCOc2cccc(C)c2)c(=O)[nH]1, the inhibition was 11.1% (inactive). In the case of CC(=O)Nc1ccc(N2C(=O)CC(Sc3nccc(C)n3)C2=O)cc1 (stereo unspecified), the inhibition is reported as 23.8% (active). In the case of O=C(c1cc(COc2c(F)cccc2F)on1)N1CCSCC1, the inhibition is reported as -8.58% (inactive). With COc1ccc(Cl)cc1NC(=O)CN(C)C(=O)CCCc1c[nH]c2ccccc12 the inhibition was 2.49% (inactive). With Cc1cc(NC(=O)Nc2c[nH]c(=O)[nH]c2=O)ccc1Br the inhibition was -4.71% (inactive). In the case of COc1ccc(CC(=O)NC2CCSc3ccccc32)cc1OC (stereo unspecified), the inhibition is reported as -0.56% (inactive). In the case of CN1OC[C@@H]2CN(C(=O)c3cccnc3)[C@H](c3ccc(N4CCCCC4)cc3)C[C@@H]21, the inhibition is reported as 8.63% (inactive). In the case of O=C(c1ccc(S(=O)(=O)N2CCCC2)cc1)N1CCN(c2ccccc2F)CC1, the inhibition is reported as -8.35% (inactive). With CCCCN(C)C(=O)c1ccc2c(c1)N(CC)C(=O)c1ccccc1S2(=O)=O the inhibition was 18% (inactive). With Nc1ccccc1C(=O)NC1CCCCNC1=O (stereo unspecified) the inhibition was -4.31% (inactive). With CCCCN(C(=O)c1ccc(OC(F)(F)F)cc1)c1c(N)n(CCC)c(=O)[nH]c1=O the inhibition was -6.23% (inactive). For Cc1ccccc1-c1nc(C#N)c(NCc2ccco2)o1, the inhibition was 28.1% (active). With O=[N+]([O-])c1ccc2c(c1)C(O)n1nc(-c3ccccc3)nc1S2 (stereo unspecified) the inhibition was -21.9% (inactive). With CC1(C)CC(=O)c2cnc3nc4ccccc4n3c2C1 the inhibition was -11.2% (inactive). With COCCNC(=O)/C(C#N)=C/c1cccc(OCc2ccccc2)c1 the inhibition was -9.6% (inactive). In the case of COc1ccc(OCc2cc(C(=O)N3CCCC3)no2)c2ccccc12, the inhibition is reported as -10.3% (inactive). For CCC(Cc1ccccc1)NC(=O)C1CCCCC1 (stereo unspecified), the inhibition was 27.9% (active). For Cc1ccc(S(=O)(=O)N2CCC(=O)N([C@H](COCc3ccccc3)C(C)C)CC2)cc1, the inhibition was 41.5% (active). For Cc1c(-c2ccccc2)cn2c1-c1ccc(C)n1CC2, the inhibition was 43.4% (active). With CC(=O)Nc1ccc(S(=O)(=O)N2CCN(C(=O)c3ccccc3F)CC2)cc1 the inhibition was 0.99% (inactive). For CN1CCN(Cc2nc3cc(NC(=O)COc4ccc([N+](=O)[O-])cc4)ccc3n2C)CC1, the inhibition was -3.48% (inactive). With O=C(Nc1ccc2c(c1)OCCO2)C1c2ccccc2OCC(=O)N1Cc1ccccn1 (stereo unspecified) the inhibition was -12.5% (inactive). For N#CCCN(C(=O)Nc1ccc(Cl)c(Cl)c1)C1CCCCC1, the inhibition was 5.09% (inactive). With COc1ccc(CCNc2ncnc3nc[nH]c23)cc1OC the inhibition was 10.8% (inactive). In the case of Cc1nn(Cc2ccc(F)cc2)c(C)c1NC(=O)c1noc2c1CCc1ccccc1-2, the inhibition is reported as 24.5% (active). With COc1ccc(C(=O)NC2CC(C)(C)Cc3c2cnn3-c2ccccc2C)o1 (stereo unspecified) the inhibition was -6.41% (inactive). In the case of CCOc1ccc(C2NC(=S)NC3=C2CCc2ccccc23)cc1 (stereo unspecified), the inhibition is reported as 4.36% (inactive). In the case of CC(=O)Nc1ccc(S(=O)(=O)N2CCN(S(=O)(=O)c3cccs3)CC2)cc1, the inhibition is reported as 6.03% (inactive). With Nc1c(C(=O)c2cccs2)sc2nsc(SCCN3CCCCC3)c12 the inhibition was 47% (active). For O=C(Nc1cccc(Cl)c1)Nc1ccccc1NS(=O)(=O)c1cccs1, the inhibition was 36.7% (active). For COc1ccccc1C(=O)NC(CCSC)C(=O)N1CCN(C/C=C/c2ccccc2)CC1 (stereo unspecified), the inhibition was -0.28% (inactive). For Cc1ccc(Cn2nnc3c(=O)[nH]c(C4CCN(S(=O)(=O)/C=C/c5ccccc5)CC4)nc32)cc1, the inhibition was -19.1% (inactive). For CC(C)OCCCNC(=O)c1ccc(C2SCC(=O)N2Cc2ccco2)cc1 (stereo unspecified), the inhibition was -4.67% (inactive). For COc1c(O)cc2oc(-c3ccc(O)c(O)c3)cc(=O)c2c1O, the inhibition was 24.9% (active). In the case of O=S(=O)(Nc1ccc2nc(-c3ccco3)[nH]c2c1)c1ccccc1, the inhibition is reported as -1.24% (inactive). In the case of CC(C)C(NC(=O)c1c(F)cccc1F)C(=O)NNC(=O)c1ccccc1 (stereo unspecified), the inhibition is reported as -6.47% (inactive). In the case of Cc1cc(NC(=O)Cn2nc(C(F)(F)F)c3c2CCCC3)no1, the inhibition is reported as -9.16% (inactive). With O=C(NCc1ccccc1)C1c2ccccc2OCC(=O)N1C1CC1 (stereo unspecified) the inhibition was 0.77% (inactive). In the case of Cc1ccc(NC(=O)c2oc(=O)c3ccccc3c2-c2ccccc2)c(C)c1, the inhibition is reported as -9.65% (inactive). For COc1cc(OC)cc(-c2nnc(SCC(=O)Nc3ccc(C(=O)O)cc3)s2)c1, the inhibition was -8.28% (inactive). For CCCCN1C(=O)C(=O)N(CC(=O)Nc2cccc(C(C)=O)c2)C1=O, the inhibition was 10.5% (inactive). With CC(C)(C)OC(=O)C[C@@H]1C/C=C\C[C@@H](CC(=O)NCCO)C(=O)N[C@H](Cc2c[nH]c3ccccc23)COC1=O the inhibition was -11.8% (inactive). In the case of CCSC1=C(C#N)C(=O)n2c1cc1c2CCCC1, the inhibition is reported as -1.55% (inactive). With CN1CCc2c(sc3c2c(NCc2ccco2)nc2nnnn23)C1 the inhibition was -19.9% (inactive). With CS(=O)(=O)N1CCc2cc(C(=O)Nc3ccccc3Br)ccc21 the inhibition was 25.4% (active). In the case of COc1ccc(N2CCN(C(=O)CNC(=O)c3ccc(C(C)(C)C)cc3)CC2)cc1, the inhibition is reported as 9.5% (inactive). In the case of O=C(Nc1ccc([N+](=O)[O-])cc1)OCCc1ccccn1, the inhibition is reported as -2.63% (inactive). With O=c1[nH]cccc1-c1nc2ccccc2n1Cc1ccc(Cl)cc1 the inhibition was 6.91% (inactive). With Cc1cccc(S(=O)(=O)N(C)C[C@@H]2OCc3cnnn3CCCC(=O)N([C@H](C)CO)C[C@@H]2C)c1 the inhibition was 1.2% (inactive). For CCN(CC(=O)Nc1cc(Cl)ccc1C)C(=O)CN1C(=O)NC2(CCCC2)C1=O, the inhibition was -4.87% (inactive). With CCS(=O)(=O)c1ccc(C(=O)NC)c(Cl)c1Cl the inhibition was -11.1% (inactive). For O=C(C1CCN(S(=O)(=O)c2cccs2)CC1)N1CCCCCC1, the inhibition was -13.2% (inactive). For Cc1ccc(S(=O)(=O)N2C[C@]3(O)C[C@@H]4C(=O)N(c5ccccc5)C(=O)[C@@H]4C[C@]3(OC(=O)NC3CC3)C2)cc1, the inhibition was -3.35% (inactive). For CCN(CC)CCn1c2c(c(SCC(=O)Nc3nc4ccccc4s3)nc1=O)CCCC2, the inhibition was 28.3% (active). In the case of O=C(Nc1ccc(OCCO)cc1)c1csc([C@H]2C[C@H](O)[C@@H](CO)O2)n1, the inhibition is reported as 25.4% (active). For Cc1cc(OC(C)C(=O)Nc2ccc(S(=O)(=O)Nc3onc(C)c3C)cc2)cc(C)c1Cl (stereo unspecified), the inhibition was 8.91% (inactive). For Cc1cccc(CSc2nc3c(c(=O)n2C)SCC3)c1, the inhibition was 27.6% (active). With COc1ccc(NC(=O)/C(C#N)=C\c2cc(OC)c(OCc3ccc(C(=O)O)cc3)cc2Br)cc1 the inhibition was 24.8% (active). In the case of CCO/N=C(/C)c1c(O)cc(-c2ccccc2)n(-c2ccccc2)c1=O, the inhibition is reported as -7.62% (inactive). For CCCCC(=O)N1CC2(C)CN(C(=O)CCCC)CC(C)(C1)C2=O, the inhibition was -5.12% (inactive). With CCNC(=O)c1cc2c(c(-c3cccc(-c4cncnc4)c3)n1)[C@H](CCO)N(C(C)=O)C2 the inhibition was -11.6% (inactive). In the case of CC(=O)c1cccc(S(=O)(=O)N2CCC(n3nnc4cc(F)ccc43)CC2)c1, the inhibition is reported as -5.37% (inactive). For Cc1cc(NCc2ccco2)n2c(nc3ccccc32)c1C#N, the inhibition was -0.52% (inactive). For CC(C)n1c(=O)[nH]c2cc(C(=O)Nc3ccccc3)ccc21, the inhibition was 2.48% (inactive). In the case of O=C(CN1CCN(S(=O)(=O)c2ccc3ccccc3c2)CC1)NC(=O)NC1CCCCC1, the inhibition is reported as -2.87% (inactive). In the case of COc1ccccc1-n1c(C)nc2cc(C(=O)NCc3ccc4c(c3)OCO4)ccc21, the inhibition is reported as -1.86% (inactive). With CC(=O)Nc1cccc(NC(=O)c2c(-c3ccccc3)noc2C)c1 the inhibition was 26.9% (active). With Cc1cc(=O)n2nc(N3CCCC(C(=O)N4CCN(C)CC4)C3)sc2n1 (stereo unspecified) the inhibition was 26.5% (active). With CC(NC(=S)Nc1ccccc1)C1COc2ccccc2O1 (stereo unspecified) the inhibition was 4.65% (inactive). In the case of CC(C)CN(CC(C)C)CC(O)CN(c1ccccc1)S(=O)(=O)c1ccccc1[N+](=O)[O-] (stereo unspecified), the inhibition is reported as -22.2% (inactive). For COc1ccc(-c2cc(C(=O)N(C)Cc3ccc(OC)c(OC)c3OC)c3ccccc3n2)cc1OC, the inhibition was 26.8% (active). For Cc1ccc(NC(=O)[C@H](Cc2ccccc2)NC(=O)C2CCNCC2)cc1, the inhibition was -21.4% (inactive). In the case of COc1cc(C(=O)NCCOC(=O)c2cccc(N(C)C)c2)cc(OC)c1OC, the inhibition is reported as -4.91% (inactive). In the case of CCC(C)CN1CCC(CO)(Cc2ccccc2Cl)CC1 (stereo unspecified), the inhibition is reported as -1.43% (inactive). In the case of COc1ccc(C(=O)NC(=S)N2CCNC(=O)C2CC(=O)OC(C)C)cc1 (stereo unspecified), the inhibition is reported as -6.8% (inactive). With c1ccc(CCN2CN=C(Nc3nc4ccccc4o3)NC2)cc1 the inhibition was -10.1% (inactive). For Cc1cc(=O)n2nc(N3CCCC(C(=O)NCc4cccc(Cl)c4)C3)sc2n1 (stereo unspecified), the inhibition was -13.5% (inactive). For CCCCSc1[nH]c(=O)c(C(=O)OCC)cc1C#N, the inhibition was 5.2% (inactive). For C=CCNC(=O)/C=C/c1ccc(C(C)C)cc1, the inhibition was -7.72% (inactive). With Cc1cccn2c(=O)c3cc(C#N)c(=O)n(CCCN4CCOCC4)c3nc12 the inhibition was 25.6% (active). In the case of CCCC(C)c1nnc(NC(=O)C2CC(=O)N(c3ccc(OCC)cc3)C2)s1 (stereo unspecified), the inhibition is reported as -4.36% (inactive). For CC1(C(=O)NCc2ccc3c(c2)OCO3)CCN1CCc1ccccc1 (stereo unspecified), the inhibition was -8.04% (inactive). In the case of COc1ccc(S(=O)(=O)NC2(C(F)(F)F)N=C3SCCN3C2=O)cc1 (stereo unspecified), the inhibition is reported as 6.7% (inactive).
